# Several values for one entry are separate records, joined by “and”; a condition that tells them apart may be missing. Equal entries are not always repeated. Structures can show the parent of a compound that is named as a salt. Among all 5,800 compounds or so, about 620 (11%) showed activity. What follows is part of a selection rich in actives, with near analogues and random picks from the rest. Values without a mark were called inactive.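 The calls were made as follows: active = score above a cut-off or among the top three wells of a plate; in these data no inactive exceeds 0.85.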
# Test system: primary human hepatic stellate cells (donor 1)
# Test: scaled lipid accumulation score (0 = DMSO-like, 1 = nortriptyline-like); higher = stronger HSC inactivation (lipid re-accumulation), active = hit call of the paper
# Conditions: 48 h
# [1] = library stock concentration: 3.33 mM
# [2] = library stock concentration: 10 mM
# [3] = library stock concentration: 1 mM
# [4] = library stock concentration: 2 mM
# [5] = library stock concentration: 80 uM
# [6] = library stock concentration: 400 uM
structure (smiles),measurement,setting,value
CCCCC(F)(F)[C@@]1(O)CC[C@H]2[C@@H](CC(=O)[C@@H]2CCCCCCC(=O)O)O1 [Lubiprostone],scaled lipid accumulation score,[1],≤ 0
same,scaled lipid accumulation score,[2],≤ 0
CCCCC/C=C\C/C=C\CCCCCCCC(=O)OCC(O)CO (stereo unspecified) [1-Linoleoyl Glycerol],scaled lipid accumulation score,[3],≤ 0
C=C1C[C@H](O)[C@H](C/C=C\CCCC(=O)O)[C@H]1/C=C/[C@@H](O)CCCCC [11-deoxy-11-methylene Prostaglandin D2],scaled lipid accumulation score,[3],≤ 0
CCC(C)C(COC(Cc1ccccc1)C(=O)NC(CCS(C)(=O)=O)C(=O)OC(C)C)NCC(N)CS (stereo unspecified),scaled lipid accumulation score,library stock concentration: 7.9 mM,0.195
CC(C)(C)CC(C)(C)c1cc(Cc2cc(C(C)(C)CC(C)(C)C)cc(-n3nc4ccccc4n3)c2O)c(O)c(-n2nc3ccccc3n2)c1,scaled lipid accumulation score,[2],≤ 0
CCCCC[C@@H](O)[C@H]1C(=O)O[C@H](C)[C@@H](O)/C=C/C=C/C=C/C=C/C=C(\C)[C@@H](O)C[C@H](O)C[C@H](O)C[C@H](O)C[C@H](O)C[C@H](O)C[C@@H]1O [Filipin],scaled lipid accumulation score,library stock concentration: 3.1 mM,0.029
CCCCC[C@@H](O)[C@H]1C(=O)O[C@H](C)[C@@H](O)/C=C/C=C/C=C/C=C/C=C(\C)[C@@H](O)C[C@H](O)C[C@H](O)C[C@H](O)C[C@H](O)C[C@H](O)C[C@@H]1O [Filipin III],scaled lipid accumulation score,[3],0.021
COc1ccc2c(c1)c(CC(=O)SC[C@H](NC(C)=O)C(=O)OCCCCO[N+](=O)[O-])c(C)n2C(=O)c1ccc(Cl)cc1 [NO-Indomethacin],scaled lipid accumulation score,[3],≤ 0
C[C@@H]1C[C@H]2[C@@H]3CCC4=CC(=O)C=C[C@]4(C)[C@@]3(Cl)[C@@H](O)C[C@]2(C)[C@@]1(OC(=O)c1ccco1)C(=O)CCl [Mometasone furoate],scaled lipid accumulation score,,0.136
same,scaled lipid accumulation score,[1],0.086
same,scaled lipid accumulation score,[2],0.519
COc1cc(Nc2c(C#N)cnc3cc(OCCCN4CCN(C)CC4)c(OC)cc23)c(Cl)cc1Cl [Bosutinib (SKI-606) (10 mM)],scaled lipid accumulation score,[2],0.388
COc1cc(Nc2c(C#N)cnc3cc(OCCCN4CCN(C)CC4)c(OC)cc23)c(Cl)cc1Cl [Bosutinib (SKI-606) (2 mM)],scaled lipid accumulation score,[4],0.096
COc1cc(Nc2c(C#N)cnc3cc(OCCCN4CCN(C)CC4)c(OC)cc23)c(Cl)cc1Cl [Bosutinib (SKI-606)],scaled lipid accumulation score,[1],0.374
same,scaled lipid accumulation score,[2],0.395
CCN1CCC(n2cc(CNc3cc(Cl)c4ncc(C#N)c(Nc5ccc(F)c(Cl)c5)c4c3)nn2)CC1 [listing 1 of 2 here],scaled lipid accumulation score,[5],≤ -0.009
same,scaled lipid accumulation score,[6],≤ -0.009
same,scaled lipid accumulation score,[4],≤ -0.009
CCN1CCC(n2cc(CNc3cc(Cl)c4ncc(C#N)c(Nc5ccc(F)c(Cl)c5)c4c3)nn2)CC1 [listing 2 of 2 here],scaled lipid accumulation score,[2],1.15 (active)
COc1cc(Nc2c(C#N)cnc3cc(OCCCN4CCN(C)CC4)c(OC)cc23)c(Cl)cc1Cl [Bosutinib],scaled lipid accumulation score,[5],≤ -0.016
same,scaled lipid accumulation score,[6],≤ -0.016
same,scaled lipid accumulation score,[4],≤ -0.016
same,scaled lipid accumulation score,[2],≤ -0.016
COc1cc(Nc2c(C#N)cnc3cc(OCCCN4CCN(C)CC4)c(OC)cc23)c(Cl)cc1Cl [Bosutinib (SKI-606) (0.4 mM)],scaled lipid accumulation score,[6],≤ -0.005
CC(C)c1ccccc1S(=O)(=O)c1cc(N)c2ncccc2c1[N+](=O)[O-],scaled lipid accumulation score,[2],0.26
O=C(O)COc1ccc(C(=O)c2cccs2)c(Cl)c1Cl [Tienilic Acid],scaled lipid accumulation score,[3],≤ 0
CC(C)c1ccc(C(=O)c2cccs2)c(SCCCCCCCCN(C)C)n1.O=C(O)C(=O)O,scaled lipid accumulation score,[2],1.24 (active)
CC(C(=O)O)c1ccc(C(=O)c2cccs2)cc1 (stereo unspecified) [Suprofen],scaled lipid accumulation score,,≤ 0
same,scaled lipid accumulation score,[1],≤ 0
same,scaled lipid accumulation score,library stock concentration: 7.7 mM,≤ 0
same,scaled lipid accumulation score,[2],0.024 and ≤ 0
CC12CCC(CC1=O)C2(C)C (stereo unspecified) [Camphor (1r)],scaled lipid accumulation score,library stock concentration: 13.1 mM,≤ -0.001
CO[C@H]1O[C@@H]2O[C@@]3(C)CC[C@H]4[C@H](C)CC[C@@H]([C@H]1C)[C@@]24OO3,scaled lipid accumulation score,[2],≤ 0
CO[C@H]1O[C@@H]2O[C@@]3(C)CC[C@H]4[C@H](C)CC[C@@H]([C@H]1C)[C@@]24OO3 [Artemether],scaled lipid accumulation score,[1],≤ 0
same,scaled lipid accumulation score,[2],≤ 0 and 0.024
CN1CC[C@@H](c2c(O)cc(O)c3c(=O)cc(-c4ccccc4Cl)oc23)[C@@H]1CO,scaled lipid accumulation score,[1],≤ -0.009
same,scaled lipid accumulation score,[2],0.465
CN1CCN(S(=O)(=O)c2ccc(-c3cnc(N)c(C(=O)Nc4cccnc4)n3)cc2)CC1 [listing 1 of 2 here],scaled lipid accumulation score,[2],1.02 (active)
CN1CCN(S(=O)(=O)c2ccc(-c3cnc(N)c(C(=O)Nc4cccnc4)n3)cc2)CC1 [listing 2 of 2 here],scaled lipid accumulation score,[1],0.821
CN(C)c1nc(N)c(C(=O)Nc2cccnc2)nc1Cl [ACDPP hydrochloride],scaled lipid accumulation score,[2],≤ -0.001
CS(=O)(=O)c1ccc(-c2cnc(N)c(C(=O)Nc3ccccc3)n2)cc1 [listing 1 of 2 here],scaled lipid accumulation score,[5],0.017
same,scaled lipid accumulation score,[6],≤ 0
same,scaled lipid accumulation score,[4],≤ 0
same,scaled lipid accumulation score,[1],0.225
same,scaled lipid accumulation score,[2],0.489
CS(=O)(=O)c1ccc(C(=O)Nc2ccc(Cl)c(-c3ccccn3)c2)c(Cl)c1 [Vismodegib (GDC-0449)],scaled lipid accumulation score,[1],0.002
same,scaled lipid accumulation score,[2],≤ 0
CS(=O)(=O)c1ccc(-c2cnc(N)c(C(=O)Nc3ccccc3)n2)cc1 [listing 2 of 2 here],scaled lipid accumulation score,[2],0.907 (active)
Cl.O=C([O-])c1ccc(-c2c3nc(c(-c4ccc(C(=O)O)cc4)c4nc(c(-c5ccc(C(=O)O)cc5)c5ccc([nH]5)c(-c5ccc(C(=O)[O-])cc5)c5ccc2[n-]5)C=C4)C=C3)cc1.[Mn+3] [MnTBAP chloride],scaled lipid accumulation score,library stock concentration: 5.7 mM,≤ -0.012
Cc1cn([C@H]2O[C@@H](CO)[C@H](O)[C@H]2F)c(=O)[nH]c1=O [Clevudine],scaled lipid accumulation score,[1],≤ 0
same,scaled lipid accumulation score,[2],≤ 0
O=C(CCC/C=C\C[C@H]1C(=O)C[C@@H](O)C1/C=C/[C@@H](O)CCc1ccccc1)NC(CO)CO (stereo partly specified) [17-phenyl trinor Prostaglandin E2 serinol amide],scaled lipid accumulation score,[3],≤ 0
NC(=O)N[C@@H](CCC(=O)O)C(=O)O,scaled lipid accumulation score,[2],≤ 0
O=C(Oc1cc(S(=O)(=O)c2ccccc2)ccc1[N+](=O)[O-])c1ccc(Cl)cc1,scaled lipid accumulation score,[1],≤ -0.009
same,scaled lipid accumulation score,[2],≤ 0
S=C(NCc1ccc2c(c1)OCO2)N1CCN(c2ncnc3c2oc2ccccc23)CC1 [Amuvatinib  (MP-470) (2 mM)],scaled lipid accumulation score,[4],0.074
S=C(NCc1ccc2c(c1)OCO2)N1CCN(c2ncnc3c2oc2ccccc23)CC1 [Amuvatinib  (MP-470) (0.4 mM)],scaled lipid accumulation score,[6],0.042
S=C(NCc1ccc2c(c1)OCO2)N1CCN(c2ncnc3c2oc2ccccc23)CC1,scaled lipid accumulation score,[5],0.069
same,scaled lipid accumulation score,[6],≤ -0.009
same,scaled lipid accumulation score,[4],0.025
same,scaled lipid accumulation score,[2],0.035
S=C(NCc1ccc2c(c1)OCO2)N1CCN(c2ncnc3c2oc2ccccc23)CC1 [Amuvatinib (MP-470)],scaled lipid accumulation score,[1],0.006
same,scaled lipid accumulation score,[2],≤ 0
S=C(NCc1ccc2c(c1)OCO2)N1CCN(c2ncnc3c2oc2ccccc23)CC1 [Amuvatinib  (MP-470) (10 mM)],scaled lipid accumulation score,[2],0.068
O=C(O)[C@H]1NCCC[C@H]1C(=O)O,scaled lipid accumulation score,[2],≤ 0
C[S+]([O-])c1ccc(-c2nc(-c3ccc(F)cc3)c(-c3ccncc3)[nH]2)cc1 (stereo unspecified),scaled lipid accumulation score,[5],0.004
same,scaled lipid accumulation score,[6],≤ -0.009 and ≤ -0.005
same,scaled lipid accumulation score,[3],≤ 0
same,scaled lipid accumulation score,[4],0.017 and ≤ -0.005
same,scaled lipid accumulation score,[1],≤ 0
same,scaled lipid accumulation score,library stock concentration: 13.2 mM,≤ -0.012
CCCCCC=CC=CC(O)CCCCCCCC(=O)OCC(COC(=O)CCCCCCCC=CC=CC(O)CCCCC)OC(=O)CCCCCCCC=CC=CC(O)CCCCC (stereo unspecified) [Hydroxy Linoleins],scaled lipid accumulation score,[3],0.061
N#CCNC(=O)c1ccc(-c2ccnc(Nc3ccc(N4CCOCC4)cc3)n2)cc1 [listing 1 of 2 here],scaled lipid accumulation score,[1],1.05 (active)
same,scaled lipid accumulation score,[2],0.922 (active)
O=C(Nc1ccc(-c2ccnc(Nc3ccc(N4CCOCC4)cc3)n2)cc1)C1CCCN1 (stereo unspecified),scaled lipid accumulation score,[5],≤ 0
same,scaled lipid accumulation score,[6],0.007
same,scaled lipid accumulation score,[4],0.036
same,scaled lipid accumulation score,[1],0.063
same,scaled lipid accumulation score,[2],0.662
N#CCNC(=O)c1ccc(-c2ccnc(Nc3ccc(N4CCOCC4)cc3)n2)cc1 [listing 2 of 2 here],scaled lipid accumulation score,[5],≤ -0.009
same,scaled lipid accumulation score,[6],0.038
same,scaled lipid accumulation score,[4],≤ -0.009
same,scaled lipid accumulation score,[2],0.768
N#CCNC(=O)c1ccc(-c2ccnc(Nc3ccc(N4CCOCC4)cc3)n2)cc1 [Momelotinib (CYT387) (0.4 mM)],scaled lipid accumulation score,[6],≤ -0.005
O=C(Nc1ccc(-c2ccnc(Nc3ccc(N4CCOCC4)cc3)n2)cc1)[C@@H]1CCCN1,scaled lipid accumulation score,[2],1.06 (active)
N#CCNC(=O)c1ccc(-c2ccnc(Nc3ccc(N4CCOCC4)cc3)n2)cc1 [Momelotinib (CYT387) (2 mM)],scaled lipid accumulation score,[4],0.858 (active)
c1ccc2c(Oc3nc(Nc4ccc(N5CCOCC5)cc4)c4ncn(C5CCCCC5)c4n3)cccc2c1 [Purmorphamine],scaled lipid accumulation score,[3],≤ 0
same,scaled lipid accumulation score,[1],≤ 0
same,scaled lipid accumulation score,[2],0.032
N#CCNC(=O)c1ccc(-c2ccnc(Nc3ccc(N4CCOCC4)cc3)n2)cc1 [Momelotinib (CYT387) (10 mM)],scaled lipid accumulation score,[2],0.945 (active)
CC1=C(/C=C/C(=C/C=C/C(C)=C/C(=O)O)c2ccc(C)cc2)C(C)(C)CCC1,scaled lipid accumulation score,[2],≤ -0.001
CCCCCC=CCC=CCC=CCCCCCCC(=O)OC [Dihomo-.gamma.-Linolenic Acid methyl ester],scaled lipid accumulation score,[3],0.037
CC(C)CC(N)=O [Isovaleramide],scaled lipid accumulation score,[1],≤ 0
same,scaled lipid accumulation score,[2],≤ -0.001
CC(C)CC(N)=O,scaled lipid accumulation score,[2],0.291
